Compound activity deposited in PubChem by National Center for Advancing Translational Sciences (NCATS).
The list is not random: actives were taken first. Their share in the collection is about 6.6%.
HepG2 viability: qHTS for Inhibitors of TGF-b: Cytotox Counterscreen; AID 588856, 2011; HepG2 CAGA-GFP viability, ATP luminescence, 18 h; 410,000 compounds, 0.76% hits; Potency, µM (doses to about 46.1 µM), for inactives: at the highest dose activity change, negative = cytotoxicity, most hits filed as cytotoxic
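CellTiter-Glo luminescence gave cytotoxicity after 18 hours at 37 degrees C. The cells were HepG2 CAGA-GFP in 1% FBS DMEM, stimulated with 500 pg/mL TGF-beta after compound addition. %Activity was normalised to no-cell wells (complete cell-killing) and DMSO (no toxicity), and curves were fitted and classified.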
HT1080 IDH1KD tx: qHTS for induction of synthetic lethality in tumor cells producing 2HG: qHTS for the HT-1080-IDH1KD cell line | 360,000 compounds, 2% hits | HT-1080 IDH1 knockdown viability, ATP luminescence, 48 h | Potency, µM (highest dose often 46.1 µM), without a hit: at the highest dose activity, negative = toxicity, usual class: cytotoxic;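 further: 0% = DMSO wells and -100% = cell-free medium wells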
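Assay cells: HT-1080 with IDH1 knockdown, 750 per well, RPMI/5% FBS. Exposure: 48 h at 37 °C following 2 h pre-incubation. Read: CellTiter-Glo luminescence; fitted concentration-response, curve class assigned.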
HT1080-NT tox: qHTS for induction of synthetic lethality in tumor cells producing 2HG: qHTS for the HT-1080-NT fibrosarcoma cell line | Potency, µM (top dose mostly 46.1 µM), for inactives: at the highest dose activity, negative = less viability, actives largely listed as cytotoxic | HT-1080-NT fibrosarcoma viability, CellTiter-Glo ATP luminescence, 48 h | AID 686970, 2013 | 360,000 compounds, 1.6% hits;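 further: NT is the 2HG producing partner of a matched IDH1 knockdown line; 0% = DMSO-treated cells and -100% = media-only wells without cells; nearly all actives have a fitted effect of over 55% in size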
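Viability of the 2HG-overproducing fibrosarcoma line after 48 hours of compound exposure at 37 degrees C was determined by luminescence with CellTiter-Glo, and concentration-effect curves were then fitted and categorized.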
TGFb SMAD3 inh: qHTS for Inhibitors of TGF-b. 410,000 compounds, 1.2% hits. HepG2 CAGA-GFP TGF-b/SMAD3 reporter, GFP fluorescence, 18 h; TGF-beta stimulated, 500 pg/mL final. Potency, µM (titrated, usually from 46.1 µM), without a hit: at the highest dose activity, negative = inhibition, most hits filed as inhibitors. AID 588855, 2011; further: on the % scale 0 is the no-effect control and ±100 the full control effect; nearly all actives have a fitted effect of over 65% in size
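Read-out: total well GFP (ex488/em500-530) summed from mean per-cell fluorescence. Cells: HEPG2 CAGA-GFP, 1% FBS DMEM, 18 h at 37 degrees C with 500 pg/mL final TGF-beta. Unstimulated wells served as the full-inhibition control; stimulated DMSO wells = 0%.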
KB-V1 MDR tox: qHTS assay for MDR1-selective chemotherapeutics: Primary screen using the drug-selected MDR subline cells KB-V1 | KB-V1 MDR cells viability, CellTiter-Glo, 72 h | Potency, µM (highest dose often 46.1 µM), hits mostly cytotoxic | 400,000 compounds, 3.4% hits | AID 1347076, 2019; further: on the % scale 0 is the no-effect control and ±100 the full control effect; nearly all actives have a fitted effect of over 60% in size
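Readout: CellTiter-Glo luminescence, 10 min after addition. Cells: KB-V1 MDR subline, 72 h at 37 degrees C with compound. Analysis: corrected, normalized data fitted to concentration-effect curves.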
KB-3-1 cytotox: qHTS assay for MDR1-selective chemotherapeutics: Primary screen using the parental adenocarcinoma cell KB-3-1 | Potency, µM (series often up to 46.1 µM), actives largely listed as cytotoxic | 400,000 compounds, 1.4% hits | KB-3-1 viability, CellTiter-Glo ATP luminescence, 72 h; further: on the % scale 0 is the no-effect control and ±100 the full control effect; nearly all actives have a fitted effect of over 60% in size
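Parental KB-3-1 adenocarcinoma cells in phenol-red-free DMEM with 10% FBS were pin-treated with compounds at several concentrations, incubated 72 h at 37 °C, and viability read by CellTiter-Glo luminescence; concentration-effect curves were fitted after normalization.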
Active calls of the source: *; i = inactive; ? = inconclusive; . = no result given. The call rests on the fitted dose curve; in most records, active means well fitted curve in the direction sought with a large enough effect; inconclusive means small, poorly fitted or top-dose-only effect, or another doubt; inactive means no such curve, though single readings can be large; an effect the other way counts as inactive or inconclusive. Potency means the concentration at half of the fitted maximal effect.

SMILES	HepG2 viability	HT1080 IDH1KD tx	HT1080-NT tox	TGFb SMAD3 inh	KB-V1 MDR tox	KB-3-1 cytotox
CC1(C(=O)NS(=O)(=O)c2cccc(F)c2)CCN1C(=O)c1ccccc1 (stereo not given)	1.0%	20.4%	5.1%	-2.8%	i	i
O=C(CSc1ccccc1C(=O)O)NCc1ccccc1	3.1%	15.3%	26.3%	14.1%	i	i
CCCCN(CC)CCCNC(=O)c1cc2c(=O)n(CC)c3ccccc3c2s1	-99.6%	29.1µM*	18.4µM*	12.6µM*	i	?
COc1ccnc(Oc2ccccc2)c1C(=O)N/C=N/OCc1ccc(F)cc1Cl	-49.1%	15.8µM*	?	?	i	?
CN(C)c1ccc(C(=O)n2nnc3ccccc32)cc1	-1.4%	15.8µM*	?	1.8%	i	i
COc1ccc(NC(=O)N2CCCC(C(=O)NCCc3ccccc3)C2)cc1 (stereo not given)	9.2%	1.1%	1.4%	8.3%	23.1µM*	i
Cc1[nH]n2c(=O)c3c(nc2c1-c1ccc(F)cc1)CCCC3	4.4%	-8.6%	9.5%	8.4%	i	?
COc1ccc(CN2CSC(=S)N(Cc3ccccc3)C2)cc1	11.2µM*	-2.7%	-7.9%	12.6µM*	i	i
COc1ccc(-c2ccc(OC)c(OC)c2OC)c(OC)c1OC	-3.1%	6.0%	-0.5%	-15.0%	23.1µM*	i
Cc1cc(N/N=C/c2cccc(F)c2)nc(NCc2ccccc2)n1	-29.3%	16.4µM*	20.6µM*	?	?	i
COC(=O)c1ccc(C2Nc3c(C)cccc3-c3cc(C)nn32)cc1 (stereo not given)	-5.8%	.	.	?	?	?
C[C@H](CO)N1C[C@H](C)[C@@H](CN(C)Cc2ccccc2)Oc2c(NC(=O)c3ccncc3)cccc2C1=O	-27.2%	5.8%	3.6%	-14.0%	i	i
COCC(=O)Oc1cc(-c2ccc(C)cc2C)c(OC(=O)COC)c(-c2ccc(C)cc2C)c1	7.08µM*	?	-24.4%	?	?	?
CCOC(=O)/C(=N\Nc1ccccc1)P(=O)(c1ccccc1)c1ccccc1	-10.9%	-24.4%	?	?	11.6µM*	i
c1ccc(Cc2nnc3sc(-c4ccccn4)nn23)cc1	-16.7%	-0.9%	15.1%	-20.9%	16.4µM*	?
COC(=O)c1ccc(S(=O)(=O)N2CCc3ccccc32)cc1	-2.2%	9.2µM*	?	-5.0%	i	?
COC(=O)C1=CN(Cc2cccs2)C=C(C(=O)OC)C1c1ccc(OC)cc1OC	13.2%	-7.7%	-9.9%	18.0%	i	i
CCc1ccc(C2c3c(-c4cc(C)ccc4O)n[nH]c3C(=O)N2Cc2cccnc2)cc1 (stereo not given)	20µM*	.	.	?	i	i
COc1ccc(CC(=O)Nn2c(-c3ccccc3)nc3ccccc3c2=O)cc1	25.2%	-1.2%	-0.5%	1.8%	?	i
CCC(C)Sc1oc(-c2ccco2)nc1S(=O)(=O)c1ccc(C)cc1 (stereo not given)	-10.2%	.	.	?	?	?
COC(=O)c1cccc(NC2CC(=O)N(c3ccc(OC)c(OC)c3)C2=O)c1 (stereo not given)	5.01µM*	1.3%	-1.7%	-9.0%	i	i
COCOCCn1cc(CN2CCS(=O)(=O)N(Cc3ccc(-c4ccc(Cl)c(Cl)c4)cc3)C(C)C2=O)nn1 (stereo not given)	-108.8%	?	23.1µM*	?	?	14.6µM*
Cc1cc(C)c(NC(=O)CSc2nc3ccccc3nc2N2CCCCC2)c(C)c1	-26.5%	.	.	0.6%	?	i
C=C1C(O)[C@@H]2O[C@]3(CC[C@H](/C=C/C(C)[C@@H]4CC(C)=CC5(O[C@H](C[C@@](C)(O)CO)CCC5O)O4)O3)CC[C@H]2O[C@@H]1C(O)CC(C)[C@H]1OC2(CCCCO2)CCC1C (stereo not given in full)	-15.8%	0.82µM*	1.16µM*	7.94µM*	?	0.0206µM*
CC(C)(C)c1ccc(C(=O)NNC(=O)c2cccc(Br)c2)cc1	-63.4%	?	?	?	i	i
SMILES	HepG2 viability	HT1080 IDH1KD tx	HT1080-NT tox	TGFb SMAD3 inh	KB-V1 MDR tox	KB-3-1 cytotox
CCn1c(-c2ccc(N)cc2)nc2ccccc21	-39.6%	1.6%	0.8%	-28.2%	i	?
Cc1ccnc2ccc(N)cc12	-28.6%	.	.	-10.2%	i	i
COC(=O)N/N=C/c1ccccc1OCc1ccccc1	-12.9%	5.4%	4.3%	-8.4%	i	i
Cc1ccc(-c2csc(NC(=O)CCNC(=O)c3ccccc3Cl)n2)cc1	-21.5%	-18.4%	-9.7%	?	i	i
COC(=O)c1c(NC(=O)c2ccco2)sc2c1C(C(=O)OC)CC2 (stereo not given)	-32.9%	-19.1%	-3.0%	2.8%	18.4µM*	i
O=C1c2ccccc2-c2cccnc21	-8.1%	-2.6%	-2.7%	-8.3%	i	i
c1cnc2ccc3c(c2c1)COCO3	-3.0%	-4.2%	-4.3%	-8.1%	i	i
CCS(=O)(=O)c1ccc(N=Nc2ccc(O)c3ncccc23)c(OC)c1	-0.8%	5.17µM*	1.46µM*	?	?	14.6µM*
Cc1ccc(C)c(S(=O)(=O)N2CCCC2CNC(=O)C(=O)NCc2ccccc2)c1 (stereo not given)	2.8%	0.1%	-0.4%	?	8.2µM*	i
COc1cccc(/C=N/Nc2nc3ccccc3[nH]2)c1OC	-13.8%	13.1%	14.1%	-5.5%	i	i
CCc1cccc(NC(=O)Cn2c(=O)n(CC(=O)NCCc3ccccc3)c(=O)c3ccccc32)c1	-26.2%	.	.	2.8%	i	i
COc1ccc(NC(=O)c2ccccc2[N+](=O)[O-])cc1	2.8%	8.0%	4.8%	8.9%	i	i
COC(=O)N1C(=O)[C@@](Cc2ccccc2)(c2ccccc2)N1C(=O)OC	-96.9%	-11.6%	-23.9%	7.94µM*	i	i
CCCOc1ccc(NCC(=O)Nc2ccc(C)cc2C)cc1	-13.8%	3.2%	-2.4%	-3.3%	?	i
NC(=O)c1cc(N2C(=O)C=CC2=O)ccc1Cl	0.0%	15.8µM*	?	-13.2%	i	i
CCS(=O)(=O)Nc1cccc(C2=NN(C(=O)c3ccco3)C(c3ccco3)C2)c1 (stereo not given)	-21.2%	?	?	-4.8%	i	8.2µM*
O=C(Nc1ccc(Cl)c(C(F)(F)F)c1)C1CCN(S(=O)(=O)c2cccc3nonc23)CC1	-28.9%	.	.	?	i	i
